Drawing on paper PMC7862700, “An all-to-all approach to the identification of sequence-specific readers for epigenetic DNA modifications on cytosine”, this text covers binding signal for 1 sequence.

Holding throughout (assay): DAPPL (digital affinity profiling via proximity ligation, sequencing); 10 mM Tris-HCl pH 7.5, 50 mM NaCl, 1 mM DTT, 4% glycerol, room temperature, 30 min; GST-TFs on glutathione beads, 16-mer random dsDNA library, 0.1% formaldehyde crosslink after washing; high values mean tight binding
One assay deals with T1, FEV (Homo sapiens, UniProt Q99581 1-238).
T1 sequence: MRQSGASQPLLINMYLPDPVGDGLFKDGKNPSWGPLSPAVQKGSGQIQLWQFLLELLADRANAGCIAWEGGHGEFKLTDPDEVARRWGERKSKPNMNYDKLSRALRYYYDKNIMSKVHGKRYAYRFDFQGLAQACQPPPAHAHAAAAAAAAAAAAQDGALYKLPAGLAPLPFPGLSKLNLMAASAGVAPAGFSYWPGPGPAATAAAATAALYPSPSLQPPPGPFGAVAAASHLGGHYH
The note with it: protein: recombinant; tags: N-terminal GST; dsDNA, one strand shown. The essentials:
(§1)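 Binding signal is defined as a hexamer's read frequency for one factor over its frequency for the tag-only sample. To obtain reads, GST-fused human transcription factors were expressed in yeast, captured on glutathione beads, barcoded with DNA and pooled with that sample. Pools met 200 nmole of a 16-mer random double-stranded DNA library in Tris/NaCl/DTT/glycerol buffer for 30 min at room temperature before washing, 0.1% formaldehyde crosslinking, proximity ligation (BsaI/T4 ligase, 1 h, 37 °C), PCR and Illumina NextSeq500 sequencing.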

The target of the next assay is ETV5 (Homo sapiens, UniProt P41161 1-510). As to conditions: protein: recombinant; tags: N-terminal GST; dsDNA, one strand shown. The essentials: as §1
Chain of ETV5 (P41161 whole entry): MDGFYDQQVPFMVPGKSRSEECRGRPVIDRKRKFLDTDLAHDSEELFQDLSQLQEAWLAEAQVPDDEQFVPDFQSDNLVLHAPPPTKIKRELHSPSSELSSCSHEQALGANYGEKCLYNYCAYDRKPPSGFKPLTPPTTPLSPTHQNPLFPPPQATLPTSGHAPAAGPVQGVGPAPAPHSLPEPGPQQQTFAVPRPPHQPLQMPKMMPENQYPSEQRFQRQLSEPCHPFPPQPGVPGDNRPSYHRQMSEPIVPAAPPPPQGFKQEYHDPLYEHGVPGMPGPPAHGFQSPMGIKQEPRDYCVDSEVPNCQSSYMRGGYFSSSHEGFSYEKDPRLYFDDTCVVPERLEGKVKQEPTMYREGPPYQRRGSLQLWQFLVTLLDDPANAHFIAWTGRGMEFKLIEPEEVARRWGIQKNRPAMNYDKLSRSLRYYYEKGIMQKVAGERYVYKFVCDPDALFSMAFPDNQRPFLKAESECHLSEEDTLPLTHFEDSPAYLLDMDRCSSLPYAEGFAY
A further assay concerns the target HSF1 (Homo sapiens, UniProt Q00613 1-529). The note with it: protein: recombinant; tags: N-terminal GST; chain copies: 3; dsDNA, one strand shown. Put shortly:
as §1

Another assay concerns the target T2, SPIC (Homo sapiens, UniProt Q8N5J4 1-248).
T2 sequence: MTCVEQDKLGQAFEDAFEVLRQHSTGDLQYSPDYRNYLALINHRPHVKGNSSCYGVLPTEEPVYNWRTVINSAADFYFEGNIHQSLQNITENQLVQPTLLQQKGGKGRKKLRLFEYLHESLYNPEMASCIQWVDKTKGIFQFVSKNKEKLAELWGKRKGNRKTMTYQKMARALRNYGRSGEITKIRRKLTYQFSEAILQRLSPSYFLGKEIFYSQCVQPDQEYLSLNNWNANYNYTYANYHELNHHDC
The note with it: protein: recombinant; tags: N-terminal GST; dsDNA, one strand shown. The essentials:
as §1

For a further assay, the target named is ELF4 (Homo sapiens, UniProt Q99607 1-663). The note with it: protein: recombinant; tags: N-terminal GST; dsDNA, one strand shown. Put shortly:
as §1

The next assay has as its target T3, ELK4 (Homo sapiens, UniProt P28324-2 1-405).
T3 sequence: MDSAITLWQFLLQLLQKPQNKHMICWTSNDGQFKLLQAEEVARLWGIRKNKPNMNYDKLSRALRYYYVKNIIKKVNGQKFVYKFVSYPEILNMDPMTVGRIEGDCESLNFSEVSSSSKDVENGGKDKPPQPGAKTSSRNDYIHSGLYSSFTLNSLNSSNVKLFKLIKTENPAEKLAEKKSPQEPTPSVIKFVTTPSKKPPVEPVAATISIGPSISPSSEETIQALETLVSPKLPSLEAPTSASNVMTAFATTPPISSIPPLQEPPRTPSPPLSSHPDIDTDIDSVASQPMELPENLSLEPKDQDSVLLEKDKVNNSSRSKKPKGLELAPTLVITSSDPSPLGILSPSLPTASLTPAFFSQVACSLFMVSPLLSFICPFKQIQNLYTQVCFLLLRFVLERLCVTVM
As to conditions: protein: recombinant; tags: N-terminal GST; dsDNA, one strand shown. The essentials: as §1

The target in the next assay is T4, ETV2 (Homo sapiens, UniProt O00321 1-342).
T4 sequence: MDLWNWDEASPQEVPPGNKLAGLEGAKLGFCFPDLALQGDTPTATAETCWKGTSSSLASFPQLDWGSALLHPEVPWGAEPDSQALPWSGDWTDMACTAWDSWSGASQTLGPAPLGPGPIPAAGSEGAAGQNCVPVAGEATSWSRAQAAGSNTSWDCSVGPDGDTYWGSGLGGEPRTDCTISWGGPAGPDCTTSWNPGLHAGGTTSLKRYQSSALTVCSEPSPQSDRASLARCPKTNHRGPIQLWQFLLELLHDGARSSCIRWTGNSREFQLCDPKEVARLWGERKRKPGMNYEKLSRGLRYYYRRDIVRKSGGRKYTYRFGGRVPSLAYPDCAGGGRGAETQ
As to conditions: protein: recombinant; tags: N-terminal GST; dsDNA, one strand shown. The essentials:
as §1

Another assay has as its target T5, ELF3 (Homo sapiens, UniProt P78545 1-371).
T5 sequence: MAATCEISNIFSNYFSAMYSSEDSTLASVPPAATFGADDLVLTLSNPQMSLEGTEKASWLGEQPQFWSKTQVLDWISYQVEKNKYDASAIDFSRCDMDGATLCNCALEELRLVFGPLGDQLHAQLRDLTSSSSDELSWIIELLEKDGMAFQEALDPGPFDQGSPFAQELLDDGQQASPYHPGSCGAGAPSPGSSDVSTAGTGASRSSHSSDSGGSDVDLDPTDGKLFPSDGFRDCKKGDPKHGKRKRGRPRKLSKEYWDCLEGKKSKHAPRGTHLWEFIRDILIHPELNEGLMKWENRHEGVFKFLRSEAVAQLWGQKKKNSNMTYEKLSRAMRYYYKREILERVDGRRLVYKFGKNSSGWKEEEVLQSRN
As to conditions: protein: recombinant; tags: N-terminal GST; dsDNA, one strand shown. Put shortly: as §1

The next assay deals with CRX (Homo sapiens, UniProt O43186 1-299). As to conditions: protein: recombinant; tags: N-terminal GST; dsDNA, one strand shown. Put shortly:
as §1

Another assay deals with ETV1 (Homo sapiens, UniProt P50549 1-477). The note with it: protein: recombinant; tags: N-terminal GST; dsDNA, one strand shown. Put shortly:
as §1

For the next assay, the target named is T6, ERF (Homo sapiens, UniProt P50548 1-548).
T6 sequence: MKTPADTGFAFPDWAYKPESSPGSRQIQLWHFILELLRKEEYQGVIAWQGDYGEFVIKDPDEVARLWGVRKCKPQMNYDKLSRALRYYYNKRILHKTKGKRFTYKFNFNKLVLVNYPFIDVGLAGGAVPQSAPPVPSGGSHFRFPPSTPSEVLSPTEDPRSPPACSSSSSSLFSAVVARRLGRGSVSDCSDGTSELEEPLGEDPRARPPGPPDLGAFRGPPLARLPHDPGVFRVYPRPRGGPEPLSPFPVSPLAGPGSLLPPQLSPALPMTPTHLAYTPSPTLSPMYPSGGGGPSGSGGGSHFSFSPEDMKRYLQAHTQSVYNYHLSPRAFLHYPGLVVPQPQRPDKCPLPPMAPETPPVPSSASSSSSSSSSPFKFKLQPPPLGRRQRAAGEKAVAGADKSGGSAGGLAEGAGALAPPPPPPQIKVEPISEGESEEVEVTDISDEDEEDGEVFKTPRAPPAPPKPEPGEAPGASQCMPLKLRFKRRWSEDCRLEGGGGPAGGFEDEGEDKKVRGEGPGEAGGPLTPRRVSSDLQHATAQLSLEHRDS
The note with it: protein: recombinant; tags: N-terminal GST; dsDNA, one strand shown. Put shortly: as §1

The next assay deals with T7, ETV3L (Homo sapiens, UniProt Q6ZN32 1-361).
T7 sequence: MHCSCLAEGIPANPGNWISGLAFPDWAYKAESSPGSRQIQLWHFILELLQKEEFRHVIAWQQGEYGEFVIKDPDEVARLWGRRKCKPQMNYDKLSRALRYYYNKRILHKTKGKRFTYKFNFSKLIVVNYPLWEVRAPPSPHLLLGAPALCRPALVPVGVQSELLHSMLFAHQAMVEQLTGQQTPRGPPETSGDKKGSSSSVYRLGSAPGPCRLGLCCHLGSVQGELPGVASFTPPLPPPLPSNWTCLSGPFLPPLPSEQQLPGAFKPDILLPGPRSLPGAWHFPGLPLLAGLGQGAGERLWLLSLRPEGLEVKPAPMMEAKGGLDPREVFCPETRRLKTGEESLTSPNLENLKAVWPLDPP
As to conditions: protein: recombinant; tags: N-terminal GST; dsDNA, one strand shown. Put shortly: as §1

In the next assay the target is T8, ETS2 (Homo sapiens, UniProt P15036 1-469).
T8 sequence: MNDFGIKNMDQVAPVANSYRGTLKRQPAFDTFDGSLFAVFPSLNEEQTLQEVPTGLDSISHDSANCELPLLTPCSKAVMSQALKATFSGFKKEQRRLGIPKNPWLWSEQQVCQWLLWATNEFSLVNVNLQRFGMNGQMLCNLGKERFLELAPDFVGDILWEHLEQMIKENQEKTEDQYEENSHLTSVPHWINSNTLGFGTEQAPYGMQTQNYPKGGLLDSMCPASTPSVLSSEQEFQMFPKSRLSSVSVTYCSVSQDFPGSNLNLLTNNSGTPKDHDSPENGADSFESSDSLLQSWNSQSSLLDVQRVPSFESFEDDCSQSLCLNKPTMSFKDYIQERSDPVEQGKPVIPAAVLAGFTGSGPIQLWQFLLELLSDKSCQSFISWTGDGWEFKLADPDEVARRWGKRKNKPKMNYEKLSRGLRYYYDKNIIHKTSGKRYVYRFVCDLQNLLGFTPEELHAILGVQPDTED
As to conditions: protein: recombinant; tags: N-terminal GST; dsDNA, one strand shown. Put shortly: as §1

The next assay addresses T9, SPDEF (Homo sapiens, UniProt O95238 1-335).
T9 sequence: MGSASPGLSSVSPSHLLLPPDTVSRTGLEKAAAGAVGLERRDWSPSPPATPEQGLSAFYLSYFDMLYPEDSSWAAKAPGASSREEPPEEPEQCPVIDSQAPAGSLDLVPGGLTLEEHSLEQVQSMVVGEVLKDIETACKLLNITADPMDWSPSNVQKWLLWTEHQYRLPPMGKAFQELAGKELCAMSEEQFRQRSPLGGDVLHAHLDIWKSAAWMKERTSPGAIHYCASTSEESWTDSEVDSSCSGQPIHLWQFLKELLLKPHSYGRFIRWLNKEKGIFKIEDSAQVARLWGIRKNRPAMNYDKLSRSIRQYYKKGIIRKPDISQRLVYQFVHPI
As to conditions: protein: recombinant; tags: N-terminal GST; dsDNA, one strand shown. Put shortly:
as §1

For the next assay, the target named is T10, ETV7 (Homo sapiens, UniProt Q9Y603 1-341).
T10 sequence: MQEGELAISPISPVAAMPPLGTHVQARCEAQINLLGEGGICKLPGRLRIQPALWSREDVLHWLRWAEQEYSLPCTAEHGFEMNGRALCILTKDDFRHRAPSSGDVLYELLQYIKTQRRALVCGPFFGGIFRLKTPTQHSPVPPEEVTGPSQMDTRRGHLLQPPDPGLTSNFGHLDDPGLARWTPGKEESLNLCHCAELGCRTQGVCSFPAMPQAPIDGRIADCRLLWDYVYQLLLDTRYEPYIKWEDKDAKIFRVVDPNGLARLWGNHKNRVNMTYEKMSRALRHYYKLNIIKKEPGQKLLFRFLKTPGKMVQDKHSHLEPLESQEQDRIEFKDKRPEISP
As to conditions: protein: recombinant; tags: N-terminal GST; dsDNA, one strand shown. The essentials:
as §1

The target in another assay is T11, ELF5 (Homo sapiens, UniProt Q9UKW6-2 1-255).
T11 sequence: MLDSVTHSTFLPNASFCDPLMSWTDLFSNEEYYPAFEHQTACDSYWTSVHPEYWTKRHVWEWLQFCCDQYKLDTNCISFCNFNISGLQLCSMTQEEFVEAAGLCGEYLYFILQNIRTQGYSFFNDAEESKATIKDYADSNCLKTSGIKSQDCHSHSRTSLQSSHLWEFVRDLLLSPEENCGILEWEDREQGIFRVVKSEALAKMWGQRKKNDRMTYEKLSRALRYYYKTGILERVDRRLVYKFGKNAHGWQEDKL
The note with it: protein: recombinant; tags: N-terminal GST; dsDNA, one strand shown. The essentials: as §1

In a further assay the target is T12, ETV3 (Homo sapiens, UniProt P41162-2 1-143).
T12 sequence: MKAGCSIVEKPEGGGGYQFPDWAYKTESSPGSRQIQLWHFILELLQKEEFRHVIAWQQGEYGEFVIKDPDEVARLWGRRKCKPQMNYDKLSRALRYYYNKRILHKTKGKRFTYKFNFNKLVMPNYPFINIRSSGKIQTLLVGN
The note with it: protein: recombinant; tags: N-terminal GST; dsDNA, one strand shown. Put shortly:
as §1

Another assay addresses ETV6 (Homo sapiens, UniProt P41212 1-452). As to conditions: protein: recombinant; tags: N-terminal GST; dsDNA, one strand shown. The essentials:
as §1

Chain of ELF4 (Q99607 whole entry): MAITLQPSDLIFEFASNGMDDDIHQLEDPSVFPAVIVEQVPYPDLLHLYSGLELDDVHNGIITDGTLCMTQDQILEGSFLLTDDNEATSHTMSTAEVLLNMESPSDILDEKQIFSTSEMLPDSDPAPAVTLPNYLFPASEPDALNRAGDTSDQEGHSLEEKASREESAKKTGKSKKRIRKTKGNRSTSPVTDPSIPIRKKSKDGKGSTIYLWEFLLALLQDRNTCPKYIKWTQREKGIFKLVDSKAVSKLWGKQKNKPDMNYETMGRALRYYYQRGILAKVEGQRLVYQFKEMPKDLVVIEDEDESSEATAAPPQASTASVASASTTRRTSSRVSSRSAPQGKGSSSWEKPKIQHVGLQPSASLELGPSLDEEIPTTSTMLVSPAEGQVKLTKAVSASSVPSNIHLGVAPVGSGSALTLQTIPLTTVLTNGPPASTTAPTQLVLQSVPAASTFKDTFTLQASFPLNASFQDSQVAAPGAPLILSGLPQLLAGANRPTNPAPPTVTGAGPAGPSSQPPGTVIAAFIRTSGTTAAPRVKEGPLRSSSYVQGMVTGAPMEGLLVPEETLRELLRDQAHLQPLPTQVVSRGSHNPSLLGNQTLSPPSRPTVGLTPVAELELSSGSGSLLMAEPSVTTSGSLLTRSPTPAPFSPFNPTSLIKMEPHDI
Chain of ETV6 (P41212 whole entry): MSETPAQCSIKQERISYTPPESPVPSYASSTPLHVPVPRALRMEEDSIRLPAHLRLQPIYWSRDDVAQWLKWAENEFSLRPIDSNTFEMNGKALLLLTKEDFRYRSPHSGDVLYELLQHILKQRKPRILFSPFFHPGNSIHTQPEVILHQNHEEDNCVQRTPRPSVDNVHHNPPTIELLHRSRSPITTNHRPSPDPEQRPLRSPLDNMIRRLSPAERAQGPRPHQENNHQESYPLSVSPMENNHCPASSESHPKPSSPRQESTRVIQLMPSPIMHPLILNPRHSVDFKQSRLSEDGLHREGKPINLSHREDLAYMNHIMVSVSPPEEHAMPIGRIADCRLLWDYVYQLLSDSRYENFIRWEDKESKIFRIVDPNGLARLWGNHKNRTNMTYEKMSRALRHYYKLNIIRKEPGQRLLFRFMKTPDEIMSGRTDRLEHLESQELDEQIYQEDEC
Chain of CRX (O43186 whole entry): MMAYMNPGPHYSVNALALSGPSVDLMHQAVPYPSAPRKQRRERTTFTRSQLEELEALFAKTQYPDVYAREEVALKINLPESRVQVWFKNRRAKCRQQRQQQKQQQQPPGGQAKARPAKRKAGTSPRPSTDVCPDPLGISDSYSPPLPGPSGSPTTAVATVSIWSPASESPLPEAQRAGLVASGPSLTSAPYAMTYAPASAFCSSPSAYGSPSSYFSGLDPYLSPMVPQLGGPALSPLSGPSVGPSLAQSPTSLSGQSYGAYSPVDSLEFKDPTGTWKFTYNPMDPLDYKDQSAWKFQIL
Chain of HSF1 (Q00613 whole entry): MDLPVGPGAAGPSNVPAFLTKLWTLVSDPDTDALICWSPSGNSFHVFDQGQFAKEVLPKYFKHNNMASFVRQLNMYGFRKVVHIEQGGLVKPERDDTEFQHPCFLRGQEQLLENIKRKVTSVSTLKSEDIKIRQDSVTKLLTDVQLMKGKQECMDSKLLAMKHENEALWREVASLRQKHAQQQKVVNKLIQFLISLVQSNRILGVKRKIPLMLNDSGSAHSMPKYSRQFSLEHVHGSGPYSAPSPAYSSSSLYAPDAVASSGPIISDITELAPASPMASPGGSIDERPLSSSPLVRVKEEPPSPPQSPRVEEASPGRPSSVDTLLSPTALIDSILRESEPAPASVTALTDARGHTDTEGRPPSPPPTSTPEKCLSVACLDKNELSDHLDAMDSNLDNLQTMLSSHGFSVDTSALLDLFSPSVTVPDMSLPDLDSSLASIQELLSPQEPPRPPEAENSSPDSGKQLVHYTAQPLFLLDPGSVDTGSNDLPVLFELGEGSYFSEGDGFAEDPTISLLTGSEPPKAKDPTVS
Chain of ETV1 (P50549 whole entry): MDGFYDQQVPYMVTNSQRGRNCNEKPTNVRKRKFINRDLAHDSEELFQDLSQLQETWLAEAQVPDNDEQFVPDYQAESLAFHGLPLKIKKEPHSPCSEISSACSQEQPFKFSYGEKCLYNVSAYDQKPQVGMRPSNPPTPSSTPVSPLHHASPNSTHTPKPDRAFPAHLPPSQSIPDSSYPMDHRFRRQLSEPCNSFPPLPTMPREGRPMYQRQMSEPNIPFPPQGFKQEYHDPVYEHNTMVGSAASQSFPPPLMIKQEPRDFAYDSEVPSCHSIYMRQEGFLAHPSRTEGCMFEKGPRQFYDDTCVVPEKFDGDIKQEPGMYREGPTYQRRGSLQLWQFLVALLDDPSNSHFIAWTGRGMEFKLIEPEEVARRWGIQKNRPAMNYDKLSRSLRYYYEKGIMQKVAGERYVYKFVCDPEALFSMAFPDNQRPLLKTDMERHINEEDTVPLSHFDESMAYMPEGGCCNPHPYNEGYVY

As for TTTTGC, the binding signal is 1.3 fold enrichment (6-mer frequency, TF over GST control) with FEV; 1.34 fold enrichment (6-mer frequency, TF over GST control) in the assay with ETV5; 1.36 fold enrichment (6-mer frequency, TF over GST control) in the assay with HSF1; 1.25 fold enrichment (6-mer frequency, TF over GST control) with SPIC; 1.42 fold enrichment (6-mer frequency, TF over GST control) with ELF4; 1.3 fold enrichment (6-mer frequency, TF over GST control) with ELK4. The binding signal in the assay with ETV2 was 1.53 fold enrichment (6-mer frequency, TF over GST control); with ELF3, 1.34 fold enrichment (6-mer frequency, TF over GST control); with CRX, 1.41 fold enrichment (6-mer frequency, TF over GST control); in the assay with ETV1, 1.34 fold enrichment (6-mer frequency, TF over GST control); with ERF, 1.53 fold enrichment (6-mer frequency, TF over GST control); with ETV3L, 1.35 fold enrichment (6-mer frequency, TF over GST control). The binding signal with ETS2 was 1.31 fold enrichment (6-mer frequency, TF over GST control); in the assay with SPDEF, 1.35 fold enrichment (6-mer frequency, TF over GST control); with ETV7 it was 1.36 fold enrichment (6-mer frequency, TF over GST control); in the assay with ELF5 it was 1.27 fold enrichment (6-mer frequency, TF over GST control); in the assay with ETV3, 1.15 fold enrichment (6-mer frequency, TF over GST control); with ETV6 it was 1.49 fold enrichment (6-mer frequency, TF over GST control).
